Measurements as given in PubChem BioAssay (NCI).
About 83,000 compounds went through this panel and 20% of them were active in at least one assay; those are over-represented in the sample as a whole.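 In brief: 96-well plates, 48 h treatment, single concentration, percent growth endpoint.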 The source made the active and inactive calls. Rule for the calls: active = growth percent below 10; inactive = the rest.

How the values were obtained:
Assay in all cases: NCI-60 one-dose screen, 48 h (100 = growth as untreated, 0 = no growth, -100 = all killed)
Conditions in all cases: 10 µM unless noted
SR leukemia = system: SR leukemia
RPMI-8226 leukemia = system: RPMI-8226 leukemia
OVCAR-8 ovarian = system: OVCAR-8 ovarian
OVCAR-5 ovarian = system: OVCAR-5 ovarian
OVCAR-4 ovarian = system: OVCAR-4 ovarian
SK-OV-3 ovarian = system: SK-OV-3 ovarian
IGROV1 ovarian = system: IGROV1 ovarian
OVCAR-3 ovarian = system: OVCAR-3 ovarian
NCI/ADR-RES ovarian = system: NCI/ADR-RES ovarian
HS 578T breast = system: HS 578T breast

Measured: growth

O=C(NCCNc1nccc(-c2c(-c3cccc(O)c3)nc3sccn23)n1)Nc1cc(C(F)(F)F)cc(C(F)(F)F)c1
inactive: SR leukemia 65.3% | RPMI-8226 leukemia 45.7% | OVCAR-8 ovarian 52.8% | OVCAR-5 ovarian 96.5% | OVCAR-4 ovarian 121% | SK-OV-3 ovarian 89.3% | IGROV1 ovarian 65.2% | OVCAR-3 ovarian 82.2% | NCI/ADR-RES ovarian 87.8%

CCOC(=O)c1cnc2c(OC)ccc(OC)c2c1Cl
inactive: SR leukemia 115% | RPMI-8226 leukemia 100% | OVCAR-8 ovarian 101% | OVCAR-5 ovarian 109% | OVCAR-4 ovarian 113% | SK-OV-3 ovarian 100% | IGROV1 ovarian 117% | OVCAR-3 ovarian 108% | NCI/ADR-RES ovarian 110%

COc1ccc(-c2c(C#N)cnc(N)c2-c2nc3cc(C)c(C)cc3[nH]2)cc1
inactive: SR leukemia 20.2% | RPMI-8226 leukemia 81.3% | OVCAR-8 ovarian 43.6% | OVCAR-5 ovarian 102% | OVCAR-4 ovarian 50.7% | SK-OV-3 ovarian 46% | IGROV1 ovarian 36.4% | OVCAR-3 ovarian 55.7% | NCI/ADR-RES ovarian 50.2%

COc1ccc(-c2nn(-c3ccc(NC(=O)Nc4ccc(Cl)c(C(F)(F)F)c4)cc3)cc2-c2ccncc2)cc1Cl
inactive: OVCAR-5 ovarian 14.5% | OVCAR-4 ovarian 45.1% | SK-OV-3 ovarian 23.9% | IGROV1 ovarian 24.8%
active: SR leukemia -7.31% | RPMI-8226 leukemia -33.1% | OVCAR-8 ovarian 9.53% | OVCAR-3 ovarian -1.59% | NCI/ADR-RES ovarian 9.1%

CCCCCCCCCCCCCCCCCCNCc1ccc(Cl)cc1
active: SR leukemia -30.1% | RPMI-8226 leukemia -53.9% | OVCAR-8 ovarian -62.7% | OVCAR-5 ovarian -59.5% | OVCAR-4 ovarian -69.1% | SK-OV-3 ovarian -33.1% | IGROV1 ovarian -64.6% | OVCAR-3 ovarian -87.9% | HS 578T breast -48.7% | NCI/ADR-RES ovarian -64.6%

NCC(=O)NS(=O)(=O)OC[C@H]1O[C@@H](n2cnc3c(N)ncnc32)[C@H](O)[C@@H]1O
active: SR leukemia 9.93% | OVCAR-8 ovarian -11.9% | OVCAR-5 ovarian 0.292% | OVCAR-4 ovarian -22.1% | SK-OV-3 ovarian 6.28% | NCI/ADR-RES ovarian 2.07%
inactive: RPMI-8226 leukemia 18% | IGROV1 ovarian 11.7% | OVCAR-3 ovarian 10% | HS 578T breast 16.1%

COc1ccc(/C=C/C(=O)c2ccc(-n3cc(CN4CCN(c5cc6c(cc5F)c(=O)c(C(=O)O)cn6C5CC5)CC4)nn3)cc2)cc1OC
active: SR leukemia -12.4% | RPMI-8226 leukemia -15.8% | IGROV1 ovarian -24.8% | OVCAR-3 ovarian -16.1%
inactive: OVCAR-8 ovarian 39.7% | OVCAR-5 ovarian 72.3% | OVCAR-4 ovarian 73.7% | SK-OV-3 ovarian 67.5% | HS 578T breast 21.5% | NCI/ADR-RES ovarian 82%

[2H]c1nc(Nc2ncc(F)c(-c3cc(F)c4nc(C)n(C(C)C)c4c3)n2)c([2H])c([2H])c1CN1CCN(CC)CC1
inactive: SR leukemia 11.7% | RPMI-8226 leukemia 34.7% | OVCAR-8 ovarian 74.3% | OVCAR-5 ovarian 49.8% | OVCAR-4 ovarian 66.1% | SK-OV-3 ovarian 35.7% | IGROV1 ovarian 39.1% | OVCAR-3 ovarian 73.1% | HS 578T breast 29.9% | NCI/ADR-RES ovarian 71%

O=C(Nc1ccc(-n2ccc3c(NC(=O)c4ccccc4)ncnc32)cc1)Nc1cccc(Cl)c1Cl
inactive: SR leukemia 21.8% | RPMI-8226 leukemia 10.2% | OVCAR-8 ovarian 13.4% | OVCAR-5 ovarian 17.5%
active: OVCAR-4 ovarian -74.3% | SK-OV-3 ovarian -14.8% | IGROV1 ovarian -3.19% | OVCAR-3 ovarian -41.7% | NCI/ADR-RES ovarian 4.77%

O=C(O)c1ccccc1C(=O)c1ccc(I)cc1
inactive: SR leukemia 101% | RPMI-8226 leukemia 97.7% | OVCAR-8 ovarian 107% | OVCAR-5 ovarian 107% | OVCAR-4 ovarian 109% | SK-OV-3 ovarian 96.4% | IGROV1 ovarian 98.4% | OVCAR-3 ovarian 107% | HS 578T breast 104% | NCI/ADR-RES ovarian 97.5%

CCC(CC(C)C)Nc1ccc(NC(CC)CC(C)C)cc1 (centres undefined)
active: RPMI-8226 leukemia -5.42% | OVCAR-3 ovarian -6.06%
inactive: SR leukemia 48.9% | OVCAR-8 ovarian 87.6% | OVCAR-5 ovarian 108% | OVCAR-4 ovarian 75.8% | SK-OV-3 ovarian 94.4% | IGROV1 ovarian 83.9% | NCI/ADR-RES ovarian 96.6%

COc1cccc(-c2nc3sccn3c2-c2ccnc(NCCNC(=O)c3ccccc3)n2)c1
inactive: SR leukemia 79.8% | RPMI-8226 leukemia 41.6% | OVCAR-8 ovarian 62.5% | OVCAR-5 ovarian 99.1% | OVCAR-4 ovarian 109% | SK-OV-3 ovarian 88.5% | IGROV1 ovarian 69.2% | OVCAR-3 ovarian 89.1% | NCI/ADR-RES ovarian 70.5%

ClC1c2ccccc2CCc2ccccc21
inactive: SR leukemia 89.2% | RPMI-8226 leukemia 92% | OVCAR-8 ovarian 94.7% | OVCAR-5 ovarian 86.4% | OVCAR-4 ovarian 85.9% | SK-OV-3 ovarian 91.2% | IGROV1 ovarian 72.5% | OVCAR-3 ovarian 100% | NCI/ADR-RES ovarian 116%

CCOC(=O)c1noc2c1CCc1c-2cn(Cc2ccc(OC)cc2)c1-c1cc(OC)c(OC)c(OC)c1
active: OVCAR-3 ovarian 3.47% | HS 578T breast 8.37%
inactive: SR leukemia 17.8% | RPMI-8226 leukemia 24.7% | OVCAR-8 ovarian 32.6% | OVCAR-5 ovarian 71.2% | OVCAR-4 ovarian 63.2% | SK-OV-3 ovarian 65.3% | IGROV1 ovarian 33.2% | NCI/ADR-RES ovarian 21.9%

Fc1ccc(Nc2ncnc3ccc(-c4cn[nH]c4)cc23)cc1Cl
inactive: RPMI-8226 leukemia 38.9% | OVCAR-8 ovarian 44.1% | OVCAR-5 ovarian 75.7% | OVCAR-4 ovarian 55.5% | OVCAR-3 ovarian 50.6% | HS 578T breast 31.4% | NCI/ADR-RES ovarian 51.6%
active: SR leukemia 0.823% | SK-OV-3 ovarian -11.6% | IGROV1 ovarian 5.6%

Nc1nc(Cl)c2c(C(F)(F)F)cn(CC3CCNCC3)c2n1
inactive: RPMI-8226 leukemia 83.7% | OVCAR-5 ovarian 110% | OVCAR-4 ovarian 101% | SK-OV-3 ovarian 107% | OVCAR-3 ovarian 94.7% | HS 578T breast 88.7% | NCI/ADR-RES ovarian 109%
active: SR leukemia -38.7% | OVCAR-8 ovarian -16.3% | IGROV1 ovarian -62.8%

COc1cc(Cn2cc3c(c2)-c2onc(CO)c2CC3)cc(OC)c1OC
inactive: SR leukemia 71.8% | RPMI-8226 leukemia 79.1% | OVCAR-8 ovarian 98.7% | OVCAR-5 ovarian 103% | OVCAR-4 ovarian 98% | SK-OV-3 ovarian 112% | IGROV1 ovarian 96.6% | OVCAR-3 ovarian 99.4% | HS 578T breast 80.3% | NCI/ADR-RES ovarian 93.8%

O=C(Nc1ccc(-n2cc(-c3ccncc3)c(-c3ccc(O)c(Cl)c3)n2)cc1)c1cc(C(F)(F)F)cc(C(F)(F)F)c1
inactive: SR leukemia 58.8% | RPMI-8226 leukemia 27.9% | OVCAR-8 ovarian 69.5% | OVCAR-5 ovarian 70.9% | OVCAR-4 ovarian 85.9% | SK-OV-3 ovarian 84% | IGROV1 ovarian 61.4% | OVCAR-3 ovarian 49.8% | NCI/ADR-RES ovarian 67.2%

COC(=O)/C=C/C(=O)c1cc(C)cc(C)c1O
inactive: SR leukemia 90% | RPMI-8226 leukemia 104% | OVCAR-8 ovarian 111% | OVCAR-5 ovarian 98.9% | OVCAR-4 ovarian 101% | SK-OV-3 ovarian 104% | IGROV1 ovarian 106% | OVCAR-3 ovarian 102% | HS 578T breast 112% | NCI/ADR-RES ovarian 99.5%

CCCCn1c(-c2cccc(OC)c2)nc2cc(OC)c(OC)cc2c1=O
inactive: SR leukemia 75.1% | RPMI-8226 leukemia 58.9% | OVCAR-8 ovarian 118% | OVCAR-5 ovarian 101% | OVCAR-4 ovarian 108% | SK-OV-3 ovarian 119% | IGROV1 ovarian 89.2% | OVCAR-3 ovarian 113% | HS 578T breast 104% | NCI/ADR-RES ovarian 94.2%

O=C(Nc1ccc(-n2cc(-c3ccncc3)c(-c3ccc(O)c(Cl)c3)n2)cc1)c1ccc(Cl)c(Cl)c1
active: RPMI-8226 leukemia -27.7%
inactive: SR leukemia 18.6% | OVCAR-8 ovarian 25.7% | OVCAR-5 ovarian 71.2% | OVCAR-4 ovarian 78.9% | SK-OV-3 ovarian 66.6% | IGROV1 ovarian 61.5% | OVCAR-3 ovarian 25.7% | NCI/ADR-RES ovarian 24.9%

COc1cc2nc(C(=O)N3CCCCC3)cc(Nc3ccccc3)c2cc1OC
inactive: SR leukemia 81.7% | RPMI-8226 leukemia 87.6% | OVCAR-8 ovarian 98.3% | OVCAR-5 ovarian 109% | OVCAR-4 ovarian 100% | SK-OV-3 ovarian 108% | IGROV1 ovarian 98.3% | OVCAR-3 ovarian 93.9% | HS 578T breast 95% | NCI/ADR-RES ovarian 95.4%

O=C1CCC(c2c(O)cc(O)c3c(=O)c(O)c(-c4ccc(O)c(O)c4)oc23)N1 (centres undefined)
inactive: SR leukemia 96.2% | RPMI-8226 leukemia 99.5% | OVCAR-8 ovarian 105% | OVCAR-5 ovarian 104% | OVCAR-4 ovarian 108% | SK-OV-3 ovarian 85.1% | IGROV1 ovarian 107% | OVCAR-3 ovarian 101% | HS 578T breast 100% | NCI/ADR-RES ovarian 96.8%

Cc1cccc[n+]1CCC[n+]1ccccc1C
inactive: SR leukemia 96.2% | RPMI-8226 leukemia 98.8% | OVCAR-8 ovarian 105% | OVCAR-5 ovarian 109% | OVCAR-4 ovarian 110% | SK-OV-3 ovarian 76.1% | IGROV1 ovarian 107% | OVCAR-3 ovarian 112% | HS 578T breast 109% | NCI/ADR-RES ovarian 106%

CN1C(=O)C2(SCC(C(=O)NCC(=O)OC(C)(C)C)N2C(=O)C2CCCCC2)c2ccccc21 (centres undefined)
inactive: SR leukemia 110% | RPMI-8226 leukemia 90.5% | OVCAR-8 ovarian 96% | OVCAR-5 ovarian 104% | OVCAR-4 ovarian 100% | SK-OV-3 ovarian 99.8% | IGROV1 ovarian 101% | OVCAR-3 ovarian 107% | HS 578T breast 97.5% | NCI/ADR-RES ovarian 97.7%

COc1ccc(-c2nn(-c3ccc(NC(=O)c4cc(Cl)cc(Cl)c4)cc3)cc2-c2ccncc2)cc1Cl
active: RPMI-8226 leukemia -11.6%
inactive: SR leukemia 50.7% | OVCAR-8 ovarian 77.5% | OVCAR-5 ovarian 64.8% | OVCAR-4 ovarian 89.6% | SK-OV-3 ovarian 86.3% | IGROV1 ovarian 85.3% | OVCAR-3 ovarian 64.1% | NCI/ADR-RES ovarian 69.7%

COc1ccc(-c2nnc(SCC(=O)Nc3ccc(C(=O)/C=C/c4ccccc4)cc3)o2)cc1OC
inactive: SR leukemia 88.1% | RPMI-8226 leukemia 70.5% | OVCAR-8 ovarian 98.8% | OVCAR-5 ovarian 106% | OVCAR-4 ovarian 101% | SK-OV-3 ovarian 109% | IGROV1 ovarian 103% | OVCAR-3 ovarian 105% | HS 578T breast 110% | NCI/ADR-RES ovarian 93.5%
